Screening results: PubChem, Paczesny and Yang Labs, IUPUI and University of Michigan
Shown is part of a subset that was picked to be rich in hits.
ST2 IL33 inh: IL1RL1 inhibition; inhibition, % for hits at 17 µM; Q01638; AlphaLISA ST2-Fc/biotin-IL-33 interaction, 1 h; actives 2.3% (n = 78,000); in the data active = inhibition above about 30%
Target sequence (Q01638 whole entry, looked up): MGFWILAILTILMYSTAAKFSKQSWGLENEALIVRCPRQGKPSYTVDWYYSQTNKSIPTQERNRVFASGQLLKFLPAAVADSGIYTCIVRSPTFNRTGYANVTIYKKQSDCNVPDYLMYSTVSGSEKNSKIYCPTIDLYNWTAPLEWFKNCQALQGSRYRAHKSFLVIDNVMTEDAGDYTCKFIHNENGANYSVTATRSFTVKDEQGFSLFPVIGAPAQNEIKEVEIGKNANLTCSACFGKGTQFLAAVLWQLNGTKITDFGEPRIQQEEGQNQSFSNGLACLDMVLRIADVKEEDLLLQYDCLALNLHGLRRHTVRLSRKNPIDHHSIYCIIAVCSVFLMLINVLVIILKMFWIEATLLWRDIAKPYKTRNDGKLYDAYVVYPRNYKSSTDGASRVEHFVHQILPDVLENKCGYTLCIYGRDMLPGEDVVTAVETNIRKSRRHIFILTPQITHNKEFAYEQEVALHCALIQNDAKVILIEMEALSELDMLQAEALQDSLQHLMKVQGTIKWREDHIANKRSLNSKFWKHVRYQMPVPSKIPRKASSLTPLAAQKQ
The depositor's hits bear a star.

`Cc1ccccc1NC(=O)C1C2CCCCC21` (stereo not drawn) gave ST2 IL33 inh inactive.
O=C(NCc1ccco1)c1ccc2c(c1)N(Cc1c(F)cccc1Cl)C(=O)CS2 was read as ST2 IL33 inh inactive.
For CCSc1nc(CC(=O)NCc2ccc(CC)cn2)cs1 the results were ST2 IL33 inh inactive.
`Cc1c(Cl)c([N+](=O)[O-])nn1CCCC(=O)Nc1ccc(Cl)cc1` gave ST2 IL33 inh inactive.
CC(C)N(C(=O)c1cccs1)C(C)C was read as ST2 IL33 inh inactive.
`CC1(C)CC(=O)C2=C(C1)Nc1sc(C#N)c(N)c1C2c1ccccc1` (stereo not drawn) gave ST2 IL33 inh 33%*.
`CCNc1nc(N2CCCC2)nc(N2CCC(Cc3ccccc3)CC2)n1` gave ST2 IL33 inh 57%*.
O=C(c1ccc(Cl)cc1)N1CCC(C(=O)N2CCC(Cc3ccccc3)CC2)CC1 was read as ST2 IL33 inh inactive.
CCC(=O)NCCCc1nc2ccccc2n1CC was read as ST2 IL33 inh inactive.
COc1cc(/C=C2\SC(N)=NC2=O)cc(Br)c1O was read as ST2 IL33 inh inactive.
Screening CC(C)CN(CC(C)C)S(=O)(=O)c1cccs1 returned ST2 IL33 inh inactive.
COc1cc2c(C(=O)Nc3ccc4c(c3)OCCO4)cn(C)c(=O)c2cc1OC was read as ST2 IL33 inh inactive.
For O=C(c1cccc(F)c1)N1CCN(c2ccc(Cl)cc2)CC1 the results were ST2 IL33 inh inactive.
Screening CC1=C[C@@H](CNS(=O)(=O)c2cccc(C#N)c2)[C@H](C(C)C)C[C@H]1CC(=O)Nc1ccccn1 returned ST2 IL33 inh inactive.
O=C(c1ccc([N+](=O)[O-])cc1)c1ccc(Cl)c(Cl)c1 was read as ST2 IL33 inh 58%*.
Screening CCOCCCNC(=O)c1cc2cc3cc(OC)ccc3nc2o1 returned ST2 IL33 inh inactive.
For Nc1nc(-c2ccccc2)cs1 the results were ST2 IL33 inh inactive.
`Cn1c(=O)c2c(nc(Oc3ccc4c(c3)OCO4)n2Cc2ccc(Cl)cc2)n(C)c1=O` gave ST2 IL33 inh inactive.
Screening CCN(c1ccccc1)S(=O)(=O)c1ccc(OC)c(OC)c1 returned ST2 IL33 inh inactive.
CC(=O)c1ccc(OC(=O)c2cc3cc(Br)ccc3oc2=O)cc1 was read as ST2 IL33 inh inactive.
`COc1ccc(OC)c(/C=C2\C(=O)N(c3ccc(Cl)c(C(=O)O)c3)N=C2C)c1` gave ST2 IL33 inh inactive.
Cc1ccc(-c2noc([C@@H]3C[C@@H](O)CN3CC3CCCCC3)n2)cc1F was read as ST2 IL33 inh inactive.
Screening O=C(Nc1ccc(Cl)c(Cl)c1)C1CC(=O)N(c2ccccc2)C1 (stereo not drawn) returned ST2 IL33 inh inactive.
Screening COc1ccc(C(=O)NC[C@H]2O[C@@H](CO)[C@@H](O)[C@H]2N2CCN(c3ccccn3)CC2)cc1 returned ST2 IL33 inh inactive.
CC(=O)c1ccc(NC(=O)O[C@@H]2CO[C@H]3[C@@H]2OC[C@@H]3NC(=S)Nc2cccc(C#N)c2)cc1 was read as ST2 IL33 inh inactive.
Screening O=[N+]([O-])c1cccc(-c2noc([C@@H]3C[C@@H](O)CN3Cc3cccs3)n2)c1 returned ST2 IL33 inh 61%*.
`O=C(CN1C(=O)/C(=C\c2cccc(Cl)c2)Sc2ccccc21)N1CCCCC1` gave ST2 IL33 inh 33%*.
`COc1ccc(OC)c2sc(N3CCCC3)nc12` gave ST2 IL33 inh inactive.
`Cc1cccc(NC(c2cccc(C)n2)c2ccc3ccc(C)nc3c2O)n1` (stereo not drawn) gave ST2 IL33 inh inactive.
`COc1ccc(-c2cc(C(=O)Nc3sc4c(c3C#N)CCCC4)no2)cc1OC` gave ST2 IL33 inh inactive.
Screening C=CCNC(=O)N[C@H]1[C@H](O)[C@@H](N(CC)CC)[C@@H]2OC[C@H]1O2 returned ST2 IL33 inh inactive.
Screening C=CCOc1ccc(/C=C2/SC(N3CCOCC3)=NC2=O)cc1 returned ST2 IL33 inh inactive.
`Cc1ccc(C)c(NS(=O)(=O)c2cccc3c2C(=O)c2ccccc2C3=O)c1` gave ST2 IL33 inh 54%*.
`CCOC(=O)CSc1nc2c(sc3ccccc32)c(=O)n1-c1ccccc1` gave ST2 IL33 inh inactive.
For CCC1CCCCN1S(=O)(=O)c1ccc2[nH]c(=O)cc(C(=O)NC3CCCCCC3)c2c1 (stereo not drawn) the results were ST2 IL33 inh inactive.
For COCC(=O)N1CCCN(CCC(C)c2ccccc2)CC1 (stereo not drawn) the results were ST2 IL33 inh inactive.
`Cc1sc(C)c(CN2CCCCC2)c1CN1CCCCC1` gave ST2 IL33 inh inactive.
CCNc1ccc(Br)cc1-c1nc2ccccc2n(CC)c1=O was read as ST2 IL33 inh 77%*.
O=C(O)c1cccc(NCN2C(=O)c3cccc([N+](=O)[O-])c3C2=O)c1 was read as ST2 IL33 inh inactive.
Clc1ccc(CN2CCN(c3ccccn3)CC2)cc1Cl was read as ST2 IL33 inh inactive.
For CC1(C)C(c2ccccc2)=[N+]([O-])C(c2ccc([N+](=O)[O-])cc2)N1O (stereo not drawn) the results were ST2 IL33 inh inactive.
CCCN(Cc1cc(OC)c(O)c([N+](=O)[O-])c1)CC1CC1 was read as ST2 IL33 inh inactive.
O=[N+]([O-])c1c(Cl)ncnc1NCc1ccccc1 was read as ST2 IL33 inh inactive.
CCN1CCn2c(C)nc(C(=O)N3CCOC(C(F)(F)F)C3)c2C1=O (stereo not drawn) was read as ST2 IL33 inh inactive.
O=C1S/C(=C/c2cccc(Cl)c2)C(=O)N1CN1CCCCC1 was read as ST2 IL33 inh inactive.
`O=C1CCC(=O)NCCCCCN(O)C(=O)CCC(=O)NCCCCCN(O)C(=O)CCC(=O)NCCCCCN1` gave ST2 IL33 inh 39%*.
O=C1Nc2ccc(Br)cc2C(O)(C(=O)NC2CCCCC2)N1c1ccc(Cl)cc1 (stereo not drawn) was read as ST2 IL33 inh inactive.
`COc1ccc(-c2ccc3c(c2)C(=O)N2CC[C@H](NC(=O)CCC(=O)O)[C@H]2C(=O)N3)cc1` gave ST2 IL33 inh 46%*.
`Cc1ccccc1CN1CCC(CN(CC2CCCO2)C(=O)c2ccc(=O)n(C)n2)CC1` (stereo not drawn) gave ST2 IL33 inh inactive.
Screening CCCCNC(=O)c1sc2ncnc(N3CCCCC3C)c2c1C (stereo not drawn) returned ST2 IL33 inh inactive.
COc1ccc2nc(C)cc(Nc3cccc(C)c3C)c2c1 was read as ST2 IL33 inh inactive.
For N#Cc1nc(COc2ccc(Br)cc2)oc1N1CCCC1 the results were ST2 IL33 inh 72%*.
`CCN(CC)c1ccc(NC(=O)Cc2ccccc2)cc1` gave ST2 IL33 inh 36%*.
For Cc1ccc2[nH]cc(C(=O)c3ccc(F)cc3)c(=O)c2c1 the results were ST2 IL33 inh inactive.
For CCOc1ccc(-n2c(SCC(=O)N3CCCCCC3)nc3c(c2=O)SCC3)cc1 the results were ST2 IL33 inh inactive.
CN(C)CCNC(=O)c1cccn2c(=O)c3c4c(sc3nc12)CCCC4 was read as ST2 IL33 inh inactive.
For Cc1ccc([N+](=O)[O-])cc1S(=O)(=O)Nc1cccc(C(=O)O)c1 the results were ST2 IL33 inh inactive.
`Cc1c(-c2ccccc2)sc(N)c1C#N` gave ST2 IL33 inh 33%*.
Screening COc1ccccc1-c1ncnn1-c1sc2c(c1C#N)CCCCC2 returned ST2 IL33 inh 48%*.
Cc1ccccc1OCCn1cc(C=C2C(=O)N(C)C(=O)N(C)C2=O)c2ccccc21 was read as ST2 IL33 inh inactive.
For CC1(C)CN(c2ccnc(C(=O)NCc3ccc4c(c3)OCO4)c2)CCO1 the results were ST2 IL33 inh inactive.
